From PubChem BioAssay
Only a selection was taken, and hits are over-represented in it overall.
TbPYK inhibitor = qHTS of Trypanosoma Brucei Inhibitors; TbPYK enzyme, Kinase-Glo Plus ATP luminescence, 45 min; actives 0.12% (n = 410,000); Potency, µM (top dose mostly 76.8 µM), actives largely listed as inhibitors; pyruvate kinase (Trypanosoma brucei), Q57TT1; further: nearly all actives have a fitted effect of over 50% in size
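Screened from lowest to highest concentration, compounds were pinned into TbPYK/substrate mixtures, and ADP (130 uM final) was added. Plates sat at room temperature for 45 min prior to Kinase-Glo Plus detection by luminescence.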
LmPK inh = qHTS Assay for Inhibitors of Leishmania Mexicana Pyruvate Kinase (LmPK); Q27686; purified LmPK, Kinase-Glo ATP luminescence, 1 h; Potency, µM (doses to about 57.5 µM), hits mostly inhibitors; actives 0.37% (n = 290,000); AID 1721, 2009
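Purified LmPK (0.1 nM) with 0.5 mM PEP and 0.1 mM ADP in imidazole buffer pH 7.2 with MgCl2/KCl, 1 h at room temperature. ATP formed was read by luciferase luminescence and normalized to no-enzyme and uninhibited controls.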
Sm TGR block = qHTS Assay for the Inhibitors of Schistosoma Mansoni Peroxiredoxins | Schistosoma mansoni thioredoxin glutathione reductase (TGR), Q962Y6 | purified TGR, DTNB reduction, TNB absorbance 405 nm | Potency, µM (series often up to 114 µM), actives largely listed as inhibitors | actives 3% (n = 360,000) | AID 485364, 2010; further: nearly all actives have a fitted effect of over 60% in size
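First, TGR (20 nM dispensed) and NADPH were mixed with compound. Second, a 15 min room-temperature incubation followed. Third, further NADPH and then DTNB were added to start the reaction. Finally, TNB absorbance was monitored kinetically.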
Shiga inhibitor = A qHTS for Small Molecule Inhibitors of Shiga Toxin; Vero cells, Shiga toxin protein synthesis inhibition reporter; inhibition, % at 38.7 µM; actives 9.2% (n = 290,000); AID 2315, 2010; in the data active means inhibition mostly above about 28%, no sharp cut-off; inactive means mostly below about 43%
CHX counter = Cycloheximide Counterscreen for Small Molecule Inhibitors of Shiga Toxin; cell reporter, cycloheximide protein synthesis inhibition counterscreen; max response, %; actives 12% (n = 300,000); in the data active means max response mostly above about 13%, no sharp cut-off; inactive means mostly below about 14%; further: read at 38.3 µM for the half of the compounds with a filed dose
Giardia FBPA inh = qHTS Assay for Inhibitors of Fructose-1,6-bisphosphate Aldolase from Giardia Lamblia; actives 0.71% (n = 290,000); purified Giardia FBPA; Potency, µM (titrated, usually from 59.6 µM), actives largely listed as inhibitors; A8B2U2; further: nearly all actives have a fitted effect of over 55% in size
Target sequence (A8B2U2 whole entry, looked up): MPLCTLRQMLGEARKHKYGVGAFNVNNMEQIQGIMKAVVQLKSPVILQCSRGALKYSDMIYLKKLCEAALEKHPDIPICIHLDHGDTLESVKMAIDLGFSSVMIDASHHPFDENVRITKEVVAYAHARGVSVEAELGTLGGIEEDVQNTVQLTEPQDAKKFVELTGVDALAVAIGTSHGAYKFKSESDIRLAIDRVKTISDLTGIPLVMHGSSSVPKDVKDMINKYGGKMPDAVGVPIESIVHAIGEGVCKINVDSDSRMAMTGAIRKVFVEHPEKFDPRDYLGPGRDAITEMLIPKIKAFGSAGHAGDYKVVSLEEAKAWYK
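Giardia FBPA (40 nM reagent) was preincubated 10 min at RT with compound (up to 57.5 uM final), then substrate plus GAPDH/TPI/NAD/arsenate coupling system with diaphorase/resazurin was added; resorufin fluorescence (525/598 nm) was read after 20 min.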
A number is an active result; i = inactive; ? = inconclusive; nt = no result given; + = active, no number; [ ] = another dose, or the depositor's remark. Unless noted, the call rests on the fitted dose curve; in most records, active means well fitted curve in the direction sought with a large enough effect; inconclusive means small, poorly fitted or top-dose-only effect, or another doubt; inactive means no such curve, though single readings can be large; an effect the other way counts as inactive or inconclusive.

SMILES	TbPYK inhibitor	LmPK inh	Sm TGR block	Shiga inhibitor	CHX counter	Giardia FBPA inh
COc1ccc(NC(=O)c2cc(-c3cccs3)on2)cc1OC	i	i	i	i	24.2	i
CC(=O)Nc1cccc(C(=O)OCc2ccccc2)c1	i	i	i	74	27	i
CCCCC1=CC2=C(OC(C)=O)C(=O)C(C)(OC(=O)CCC(=O)OC)C(=O)C2=CO1 (configuration not stated)	nt	nt	nt	nt	nt	i
CCN1/C(=C/C=C/c2sc3ccccc3[n+]2CC)Sc2ccccc21	?	nt	i	nt	nt	nt
Cc1cccc(N(CC(=O)N/N=C/c2ccc(C(=O)O)cc2)S(=O)(=O)c2ccccc2)c1C	i	nt	nt	nt	nt	nt
Oc1ccccc1CNc1cnc2ccccc2c1	i	i	i	31.7	30.9	i
COc1cccc(NC2=CC(c3ccc(C(C)C)cc3)N(c3cccc(OC)c3)C2=O)c1 (configuration not stated)	i	nt	i	nt	nt	nt
CCC(C)NC(=O)c1ccc(CSCc2ccccc2Cl)o1 (configuration not stated)	i	i	i	i	23.2	i
O=C(COc1ccc([N+](=O)[O-])cc1Cl)NCC1CCCO1 (configuration not stated)	i	i	i	46	16	i
Cc1nn(CC(=O)N2CCN(c3ccccc3)CC2)c(=O)c2cc3cc(F)ccc3n12	i	nt	i	nt	nt	nt
CC1Cc2ccccc2N1C(=O)C(C)n1cc(C(F)(F)F)cc(Cl)c1=O (configuration not stated)	i	nt	i	nt	nt	nt
COc1cccc2cc(-c3nc4ccccc4[nH]3)c(=O)oc12	i	i	i	nt	32.0	i
Cc1c(C#N)c(N)nc(Cl)c1C#N	i	i	35.5µM	i	i	i
O=C(CSc1ccc(-c2ccccc2)nn1)c1ccccc1	i	i	i	60	42	i
Cc1ccc(CNC(=O)C2CCCN(c3nc4ccccc4n4cccc34)C2)cc1 (configuration not stated)	i	nt	i	nt	nt	nt
Cc1ccc2nc3c(cc(C#N)c(=O)n3-c3nnc(SCc4ccccc4)s3)c(=O)n2c1	i	nt	i	nt	nt	nt
Cc1ccc(C2CCN(C(=O)Nc3ccc(F)cc3)C2)cc1 (configuration not stated)	i	i	i	89.4	19.2	i
O=C(NNc1ccc(C2CCCCC2)cc1)C(O)(c1ccccc1)c1cccs1 (configuration not stated)	i	i	i	i	16	i
O=C(CSc1nc2ccccc2[nH]1)Nc1ccc2[nH]c(=O)[nH]c2c1	i	nt	i	nt	nt	nt
CC(=O)c1cccc(NC(=O)N2CCC(c3ccc(C)cc3)C2)c1 (configuration not stated)	i	i	i	48.6	i	?
Cc1ccc(Nc2ncc(C(=O)N3CCN(c4ccc(F)cc4)CC3)c3ccccc23)cc1Cl	i	nt	i	nt	nt	nt
Cc1[nH]c2ccccc2c1SCC(=O)N1CCCCCC1	i	i	i	i	i	i
CCOC(=O)Cc1csc(NC(=O)C(C)(C)CC)n1	i	i	i	51	31	i
CCOCCn1c(-c2ccc(OC)cc2)nc2ccccc21	i	i	i	i	i	i
O=C(N/N=C/c1cn(-c2cccs2)nc1-c1ccccc1)c1ccc(O)cc1	i	i	i	+	45	i
SMILES	TbPYK inhibitor	LmPK inh	Sm TGR block	Shiga inhibitor	CHX counter	Giardia FBPA inh
CC(Nc1oc(-c2ccc(COc3ccccc3)o2)nc1C#N)c1ccccc1 (configuration not stated)	i	nt	i	nt	nt	nt
Cc1cc(C)c2c(c1)C1C=CCC1C(c1ccc(S(=O)(=O)N3CCOCC3)cc1)N2 (configuration not stated)	i	i	1.6µM	i	i	i
O=C(Cn1nc(C(F)(F)F)c2c1CCCC2)Nc1ccc(F)c(Cl)c1	i	nt	i	nt	nt	nt
Cc1cc(C(=O)NC2CCCc3c2cnn3-c2ccc(C(C)(C)C)cc2)n[nH]1 (configuration not stated)	i	i	i	i	i	i
COc1ccc(/C=C/c2ccccc2)cc1[C@H]1[C@@H]2C=CCC[C@@]2(C)C(=O)N1Cc1ccccc1	i	i	28µM	44	20	i
Cc1ccc(-c2cc(-c3ccccc3)nc(Cl)n2)cc1	i	i	i	128	46	i
